# Laboratory results as given in PMC7862700, “An all-to-all approach to the identification of sequence-specific readers for epigenetic DNA modifications on cytosine”.
# Legend:
# Experiment in all cases: DAPPL (digital affinity profiling via proximity ligation, sequencing); 10 mM Tris-HCl pH 7.5, 50 mM NaCl, 1 mM DTT, 4% glycerol, room temperature, 30 min; GST-TFs on glutathione beads, 16-mer random dsDNA library, 0.1% formaldehyde crosslink after washing; high values mean tight binding
# ELK1 = molecular target: T1, ELK1 (Homo sapiens, UniProt P19419 1-428); conditions: protein: recombinant; tags: N-terminal GST; dsDNA, one strand shown
# T1 sequence: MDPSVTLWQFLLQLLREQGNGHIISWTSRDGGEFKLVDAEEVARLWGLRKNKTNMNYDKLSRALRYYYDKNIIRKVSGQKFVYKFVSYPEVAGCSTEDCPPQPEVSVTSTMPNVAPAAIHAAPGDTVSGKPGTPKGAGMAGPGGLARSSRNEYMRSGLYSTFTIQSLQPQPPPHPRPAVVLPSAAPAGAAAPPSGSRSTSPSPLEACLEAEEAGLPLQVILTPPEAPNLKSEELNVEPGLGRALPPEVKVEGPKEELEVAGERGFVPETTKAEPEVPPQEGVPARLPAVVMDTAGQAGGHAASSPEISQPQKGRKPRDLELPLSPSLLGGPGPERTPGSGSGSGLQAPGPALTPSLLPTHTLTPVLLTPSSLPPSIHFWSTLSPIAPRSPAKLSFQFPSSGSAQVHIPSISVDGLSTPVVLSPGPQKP
# Summary of the method: (§1)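 Human transcription factors were made in yeast as GST fusions, captured on glutathione beads and barcoded with DNA. With a tag-only sample included, the pool was incubated with 200 nmole of a random double-stranded 16-mer DNA library in Tris/NaCl/DTT/glycerol buffer at room temperature for 30 min, then crosslinked with 0.1% formaldehyde after washing, ligated by proximity, amplified and sequenced. For binding signal, each hexamer's read frequency for a factor is divided by its frequency for the tag-only sample.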
# GABPA = molecular target: T2, GABPA (Homo sapiens, UniProt Q06546 1-454); conditions: protein: recombinant; tags: N-terminal GST; dsDNA, one strand shown
# T2 sequence: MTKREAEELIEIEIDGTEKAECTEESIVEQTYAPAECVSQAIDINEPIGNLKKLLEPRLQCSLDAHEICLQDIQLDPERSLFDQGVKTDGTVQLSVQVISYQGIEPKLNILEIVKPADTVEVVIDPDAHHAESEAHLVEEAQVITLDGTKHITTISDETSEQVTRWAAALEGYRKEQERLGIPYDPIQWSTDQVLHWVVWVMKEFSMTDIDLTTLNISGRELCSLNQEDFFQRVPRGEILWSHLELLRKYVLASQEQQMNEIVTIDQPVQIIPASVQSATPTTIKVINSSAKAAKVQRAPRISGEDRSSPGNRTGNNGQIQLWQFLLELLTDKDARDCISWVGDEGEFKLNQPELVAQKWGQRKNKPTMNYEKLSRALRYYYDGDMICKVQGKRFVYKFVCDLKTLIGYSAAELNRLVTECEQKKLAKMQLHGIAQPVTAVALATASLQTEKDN
# Summary of the method: as §1
# ELF1 = ELF1 (Homo sapiens, UniProt P32519 1-619); conditions: protein: recombinant; tags: N-terminal GST; dsDNA, one strand shown
# Summary of the method: as §1
# ELK3 = molecular target: T3, ELK3 (Homo sapiens, UniProt P41970 1-407); conditions: protein: recombinant; tags: N-terminal GST; dsDNA, one strand shown
# T3 sequence: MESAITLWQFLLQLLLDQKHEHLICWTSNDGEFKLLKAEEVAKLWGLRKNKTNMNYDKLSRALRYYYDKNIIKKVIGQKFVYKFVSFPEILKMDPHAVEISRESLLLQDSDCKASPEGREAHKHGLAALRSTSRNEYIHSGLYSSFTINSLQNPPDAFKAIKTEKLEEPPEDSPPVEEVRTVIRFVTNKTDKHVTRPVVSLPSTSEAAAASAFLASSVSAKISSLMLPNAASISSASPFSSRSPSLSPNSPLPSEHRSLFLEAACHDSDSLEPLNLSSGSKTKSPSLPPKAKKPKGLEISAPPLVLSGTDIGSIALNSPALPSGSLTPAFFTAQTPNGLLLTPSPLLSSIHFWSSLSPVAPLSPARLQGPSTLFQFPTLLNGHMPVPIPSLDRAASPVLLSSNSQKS
# Summary of the method: as §1
# HSF1 = HSF1 (Homo sapiens, UniProt Q00613 1-529); conditions: protein: recombinant; tags: N-terminal GST; chain copies: 3; dsDNA, one strand shown
# Summary of the method: as §1
# SPIC = molecular target: T4, SPIC (Homo sapiens, UniProt Q8N5J4 1-248); conditions: protein: recombinant; tags: N-terminal GST; dsDNA, one strand shown
# T4 sequence: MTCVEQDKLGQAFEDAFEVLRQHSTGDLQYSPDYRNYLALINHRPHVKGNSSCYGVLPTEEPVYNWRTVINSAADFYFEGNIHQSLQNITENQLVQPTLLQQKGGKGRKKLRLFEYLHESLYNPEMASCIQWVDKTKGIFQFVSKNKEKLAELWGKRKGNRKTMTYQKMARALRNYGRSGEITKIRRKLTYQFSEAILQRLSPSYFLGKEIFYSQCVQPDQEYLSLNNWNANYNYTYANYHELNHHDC
# Summary of the method: as §1
# ELK4 = molecular target: T5, ELK4 (Homo sapiens, UniProt P28324-2 1-405); conditions: protein: recombinant; tags: N-terminal GST; dsDNA, one strand shown
# T5 sequence: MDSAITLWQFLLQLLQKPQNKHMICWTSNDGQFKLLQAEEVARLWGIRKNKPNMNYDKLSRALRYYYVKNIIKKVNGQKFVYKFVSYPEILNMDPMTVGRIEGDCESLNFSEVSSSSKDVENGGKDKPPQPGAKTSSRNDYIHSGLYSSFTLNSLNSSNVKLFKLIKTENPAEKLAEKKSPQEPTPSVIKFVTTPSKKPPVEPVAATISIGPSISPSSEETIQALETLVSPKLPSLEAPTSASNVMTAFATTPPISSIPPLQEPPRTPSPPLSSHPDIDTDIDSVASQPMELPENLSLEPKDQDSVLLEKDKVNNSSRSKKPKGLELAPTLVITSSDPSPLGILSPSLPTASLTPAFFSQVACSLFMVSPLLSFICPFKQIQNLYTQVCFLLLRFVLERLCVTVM
# Summary of the method: as §1
# ETV2 = molecular target: T6, ETV2 (Homo sapiens, UniProt O00321 1-342); conditions: protein: recombinant; tags: N-terminal GST; dsDNA, one strand shown
# T6 sequence: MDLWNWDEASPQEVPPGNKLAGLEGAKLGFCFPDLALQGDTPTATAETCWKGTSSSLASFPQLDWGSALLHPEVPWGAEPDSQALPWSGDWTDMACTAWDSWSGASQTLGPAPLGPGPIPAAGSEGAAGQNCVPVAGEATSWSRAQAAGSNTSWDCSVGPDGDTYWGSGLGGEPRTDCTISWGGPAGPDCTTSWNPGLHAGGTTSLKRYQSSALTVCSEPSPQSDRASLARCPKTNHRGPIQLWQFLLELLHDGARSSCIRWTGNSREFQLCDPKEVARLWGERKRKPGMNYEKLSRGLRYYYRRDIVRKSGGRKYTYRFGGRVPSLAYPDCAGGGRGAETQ
# Summary of the method: as §1
# ERF = molecular target: T7, ERF (Homo sapiens, UniProt P50548 1-548); conditions: protein: recombinant; tags: N-terminal GST; dsDNA, one strand shown
# T7 sequence: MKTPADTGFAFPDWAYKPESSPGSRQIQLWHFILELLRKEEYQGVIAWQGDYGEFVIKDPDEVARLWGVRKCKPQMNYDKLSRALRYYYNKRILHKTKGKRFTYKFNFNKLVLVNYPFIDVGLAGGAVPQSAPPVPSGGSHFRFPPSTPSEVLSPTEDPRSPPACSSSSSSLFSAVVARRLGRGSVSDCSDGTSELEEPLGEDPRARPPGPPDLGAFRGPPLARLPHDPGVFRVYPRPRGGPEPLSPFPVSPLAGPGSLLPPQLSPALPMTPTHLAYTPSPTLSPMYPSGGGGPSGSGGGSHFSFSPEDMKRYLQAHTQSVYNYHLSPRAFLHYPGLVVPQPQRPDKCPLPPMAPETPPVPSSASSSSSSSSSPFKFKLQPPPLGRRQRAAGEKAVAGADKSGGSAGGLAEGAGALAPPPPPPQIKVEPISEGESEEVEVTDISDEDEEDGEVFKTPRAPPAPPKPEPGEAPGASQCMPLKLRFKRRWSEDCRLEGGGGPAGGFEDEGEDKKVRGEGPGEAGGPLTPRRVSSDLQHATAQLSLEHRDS
# Summary of the method: as §1
# ETV7 = molecular target: T8, ETV7 (Homo sapiens, UniProt Q9Y603 1-341); conditions: protein: recombinant; tags: N-terminal GST; dsDNA, one strand shown
# T8 sequence: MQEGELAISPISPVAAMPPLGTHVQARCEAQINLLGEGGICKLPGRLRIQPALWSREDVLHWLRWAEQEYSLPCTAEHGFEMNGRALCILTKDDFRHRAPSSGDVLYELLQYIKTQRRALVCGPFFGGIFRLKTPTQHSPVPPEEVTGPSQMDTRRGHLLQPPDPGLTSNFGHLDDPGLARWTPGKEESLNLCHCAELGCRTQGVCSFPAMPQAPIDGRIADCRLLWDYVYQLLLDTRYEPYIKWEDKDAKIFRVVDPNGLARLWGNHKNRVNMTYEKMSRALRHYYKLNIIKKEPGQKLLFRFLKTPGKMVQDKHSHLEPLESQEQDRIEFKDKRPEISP
# Summary of the method: as §1
# ETV3 = molecular target: T9, ETV3 (Homo sapiens, UniProt P41162-2 1-143); conditions: protein: recombinant; tags: N-terminal GST; dsDNA, one strand shown
# T9 sequence: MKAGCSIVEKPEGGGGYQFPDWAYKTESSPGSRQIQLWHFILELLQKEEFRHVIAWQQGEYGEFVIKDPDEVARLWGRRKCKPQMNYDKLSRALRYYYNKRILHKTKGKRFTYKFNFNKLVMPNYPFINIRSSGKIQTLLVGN
# Summary of the method: as §1
# Sequence of HSF1 (Q00613 whole entry): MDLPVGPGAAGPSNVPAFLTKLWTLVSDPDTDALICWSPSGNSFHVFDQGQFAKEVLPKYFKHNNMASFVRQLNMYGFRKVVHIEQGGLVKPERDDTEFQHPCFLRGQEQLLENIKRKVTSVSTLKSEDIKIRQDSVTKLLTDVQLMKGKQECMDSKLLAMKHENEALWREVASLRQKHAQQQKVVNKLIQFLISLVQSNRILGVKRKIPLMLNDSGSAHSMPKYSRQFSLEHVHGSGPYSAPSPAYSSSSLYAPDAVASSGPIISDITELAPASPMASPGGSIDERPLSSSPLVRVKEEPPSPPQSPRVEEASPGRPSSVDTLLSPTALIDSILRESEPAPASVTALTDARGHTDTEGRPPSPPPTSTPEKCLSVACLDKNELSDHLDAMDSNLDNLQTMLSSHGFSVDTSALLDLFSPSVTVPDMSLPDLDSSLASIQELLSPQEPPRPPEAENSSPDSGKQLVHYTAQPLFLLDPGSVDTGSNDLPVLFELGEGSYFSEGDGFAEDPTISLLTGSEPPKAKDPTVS
# Sequence of ELF1 (P32519 whole entry): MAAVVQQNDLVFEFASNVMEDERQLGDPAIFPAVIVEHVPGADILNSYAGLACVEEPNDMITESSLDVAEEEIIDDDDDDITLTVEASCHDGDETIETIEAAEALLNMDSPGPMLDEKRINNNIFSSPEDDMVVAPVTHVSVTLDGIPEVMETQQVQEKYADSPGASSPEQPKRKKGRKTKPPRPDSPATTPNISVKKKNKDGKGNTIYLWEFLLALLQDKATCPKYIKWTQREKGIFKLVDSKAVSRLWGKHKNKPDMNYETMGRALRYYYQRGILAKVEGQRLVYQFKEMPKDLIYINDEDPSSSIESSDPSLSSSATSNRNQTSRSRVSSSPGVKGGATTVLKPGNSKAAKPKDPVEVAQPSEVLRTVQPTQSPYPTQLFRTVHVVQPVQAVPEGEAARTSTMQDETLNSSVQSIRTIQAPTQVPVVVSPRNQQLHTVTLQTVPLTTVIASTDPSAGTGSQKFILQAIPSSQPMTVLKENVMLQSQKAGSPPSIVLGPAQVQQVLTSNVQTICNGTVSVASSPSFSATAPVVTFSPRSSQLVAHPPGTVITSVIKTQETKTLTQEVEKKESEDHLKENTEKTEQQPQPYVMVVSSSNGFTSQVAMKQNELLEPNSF
sequence,measurement,setting,value
CGCGAA,binding signal,ELK1,"1.04 fold enrichment (6-mer frequency, TF over GST control)"
same,binding signal,GABPA,"1.01 fold enrichment (6-mer frequency, TF over GST control)"
same,binding signal,ELF1,"1.03 fold enrichment (6-mer frequency, TF over GST control)"
same,binding signal,ELK3,"1.05 fold enrichment (6-mer frequency, TF over GST control)"
same,binding signal,HSF1,"1.76 fold enrichment (6-mer frequency, TF over GST control)"
same,binding signal,SPIC,"1.02 fold enrichment (6-mer frequency, TF over GST control)"
same,binding signal,ELK4,"1.08 fold enrichment (6-mer frequency, TF over GST control)"
same,binding signal,ETV2,"1.11 fold enrichment (6-mer frequency, TF over GST control)"
same,binding signal,ERF,"1.01 fold enrichment (6-mer frequency, TF over GST control)"
same,binding signal,ETV7,"1.1 fold enrichment (6-mer frequency, TF over GST control)"
same,binding signal,ETV3,"1.01 fold enrichment (6-mer frequency, TF over GST control)"
